This is a sample that favours compounds with a hit; in the whole collection about 1.2% have one here.
TSHR antag – Antagonists of the Thyroid Stimulating Hormone Receptor: HTS campaign. AID 504810, 2011. activity change, negative = inhibition, % at 11.5 µM. Thyrotropin receptor (Homo sapiens), P16473. TSHR-expressing cells, TSH-stimulated cAMP HTRF, 2 h; stronger effect = lower value. 0.2% of 330,000 active;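 active = activity change below a set negative limit, meaning inhibition stronger than a set level, cut at about -70% in these data; inconclusive = activity change between two set negative limits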; note: % is set by controls: 0 for no effect and ±100 for the full control effect
Target sequence (P16473 whole entry, looked up): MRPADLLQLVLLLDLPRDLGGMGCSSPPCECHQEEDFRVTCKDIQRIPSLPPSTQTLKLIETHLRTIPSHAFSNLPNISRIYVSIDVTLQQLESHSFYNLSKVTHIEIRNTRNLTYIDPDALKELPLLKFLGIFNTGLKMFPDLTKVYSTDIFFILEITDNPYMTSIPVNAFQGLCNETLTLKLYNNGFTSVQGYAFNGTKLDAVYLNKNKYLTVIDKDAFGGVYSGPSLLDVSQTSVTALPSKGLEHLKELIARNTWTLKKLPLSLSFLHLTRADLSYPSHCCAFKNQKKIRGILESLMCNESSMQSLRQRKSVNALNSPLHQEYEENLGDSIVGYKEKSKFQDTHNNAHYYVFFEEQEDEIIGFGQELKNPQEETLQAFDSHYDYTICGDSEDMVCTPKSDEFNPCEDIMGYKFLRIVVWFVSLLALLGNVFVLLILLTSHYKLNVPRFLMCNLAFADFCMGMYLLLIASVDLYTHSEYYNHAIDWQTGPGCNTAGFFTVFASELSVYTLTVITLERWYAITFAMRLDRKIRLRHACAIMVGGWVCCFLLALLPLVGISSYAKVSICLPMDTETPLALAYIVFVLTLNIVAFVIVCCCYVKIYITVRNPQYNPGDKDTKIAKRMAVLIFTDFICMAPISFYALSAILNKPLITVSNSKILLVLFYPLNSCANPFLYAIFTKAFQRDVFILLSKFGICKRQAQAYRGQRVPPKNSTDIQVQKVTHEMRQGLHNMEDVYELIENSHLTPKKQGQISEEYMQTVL
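TSHR-expressing cells, 200/well, pre-treated with compound, then stimulated with EC80 TSH (4nM final) for 2 hours at 37 deg C. cAMP measured by competitive HTRF: anti-cAMP cryptate antibody in lysis buffer plus cAMP-d2, read after 30 minutes at room temperature.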
CCT modulator – High-Throughput Screening for Modulators of Cytosolic Chaperonin Activity; purified chaperonin ATPase assay, HTRF ADP detection, 30 min; activity change, % (concentration not given with the values), hits read low; 0.3% of 360,000 active; AID 651819, 2012; in the data active = activity change below about -30%; note: % is set by controls: 0 for no effect and ±100 for the full control effect
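We incubate TRiC, 40 or 20 nM final, with library compounds at 76 uM and 10 uM ATP for 30 min at 37 °C. ADP formed is detected with Transcreener HTRF reagents after 30 min at room temperature.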
gsp antagonist – qHTS for Antagonists of gsp, the Etiologic Mutation Responsible for Fibrous Dysplasia/McCune-Albright Syndrome: qHTS; Potency, µM (titrated, usually from 76.9 µM), for the others: at the top dose activity change, negative = inhibition, actives largely listed as inhibitors; 0.4% of 340,000 active; gsp-mutant cells, cAMP HTRF, 30 min; AID 624288, 2012; calls by dose curve; cell line not stated here;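 note: intracellular cAMP measured with PDE inhibitor Ro 20-1724 present during compound exposure; potency is the fitted concentration of half-maximal effect; % is set by controls: 0 for no effect and ±100 for the full control effect; nearly all actives have a fitted effect of over 65% in size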
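Cells in G418 medium, seeded 16-24 h, 37C; buffer exchange to DPBS + 1 mM CaCl2, 0.5 mM MgCl2, 0.05% BSA; cpds in DMSO + […] (300 uM stock), 30 min 37C; HTRF cAMP detection.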
gsp agonist – qHTS for Agonist of gsp, the Etiologic Mutation Responsible for Fibrous Dysplasia/McCune-Albright Syndrome: qHTS; AID 624287, 2012; 0.13% of 340,000 active; Potency, µM (highest dose often 76.9 µM), for the others: top-dose activation (cAMP increase), usual class: activators; gsp mutant cells, cAMP HTRF, 30 min; active = well fitted activation curve with a large enough effect; inconclusive = small, poorly fitted or top-dose-only effect, or another doubt; inactive = no such curve, though single readings can be large or run the other way; cell line not stated here;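 note: phosphodiesterase inhibitor Ro 20-1724 added with compounds to block cAMP breakdown; potency is the fitted concentration of half-maximal effect; nearly all actives have a fitted effect of over 60% in size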
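Cells in DMEM/10% FBS with G418 were pretreated with compounds in DMSO plus […] (300 uM stock) for 30 min at 37C. cAMP was measured by HTRF (cAMP-d2 plus anti-cAMP antibody-K) after 30 min at room temperature.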
MmCpn inh – Inhibitors of TCP-1 ring complex (TRiC) of Methanococcus maripaludis (MmCpn): qHTS. Potency, µM (series often up to 76.9 µM), without a hit: at the top dose activity, negative = inhibition, actives largely listed as inhibitors. 0.031% of 330,000 active. purified Mm-Cpn ATPase, ADP Transcreener TR-FRET; active = well fitted inhibition curve with a large enough effect; inconclusive = small, poorly fitted or top-dose-only effect; note: potency is the fitted concentration of half-maximal effect; % is set by controls: 0 for no effect and ±100 for the full control effect; nearly all actives have a fitted effect of over 80% in size
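Purified archaeal chaperonin (25 nM final) was preincubated with compound for 10 min at 37°C, then ATP (10 uM final) was added for 30 min at 37°C in Tris pH 7.4/KCl/MgCl2/DTT buffer. ADP was quantified by HTRF Transcreener TR-FRET.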
uPA surface inh – qHTS for Inhibitors of Cell Surface uPA Generation. Potency, µM (top dose mostly 38.3 µM), inactives show at the highest dose activity change, negative = inhibition, hits mostly inhibitors. 0.31% of 330,000 active. AID 540303, 2011. cell surface uPA generation assay, qHTS; active = well fitted inhibition curve with a large enough effect; inconclusive = small, poorly fitted or top-dose-only effect; inactive = no such curve, though single readings can be large or run the other way; tested in mouse RAW 264.7 cells; note: potency is the fitted concentration of half-maximal effect; % is set by controls: 0 for no effect and ±100 for the full control effect; nearly all actives have a fitted effect of over 55% in size
An asterisk follows results filed as active; ? = inconclusive; nt = no result given; ! = not confirmed by another sample; [ ] = dose if it differs, or a comment.

SMILES | TSHR antag | CCT modulator | gsp antagonist | gsp agonist | MmCpn inh | uPA surface inh
CCc1nnc(NC(=O)CCC(=O)N2CCN(Cc3ccc(Cl)cc3)CC2)s1 | -0.4 | -3.5 | -11.1% | -46.3% | -0.2% | -4.9%
CC(C)Cn1c(N)c(C(=O)COC(=O)c2cnc(Cl)c(Cl)c2)c(=O)n(C)c1=O | -1.8 | -2.9 | 35.5µM* | -39.9% | 2.1% | ?
O=C1/C(=C/c2cccnc2)SC(=S)N1Cc1ccco1 | nt | -3.9 | 35.5µM* | -22.3% | nt | -9.0%
CN(C)S(=O)(=O)c1ccc2c(c1)/C(=C/c1cc3c([nH]1)CCCC3)C(=O)N2 | -25.5 | -1.3 | 10µM* | nt | -4.2% | ?
NS(=O)(=O)c1ccc(CCNC(=O)COC(=O)CCc2ccccc2)cc1 | 11.0 | 1.5 | 2.1% | -13.7% | -1.4% | -0.9%
Cc1ccc(Sc2c(O)c3ccccc3n(C)c2=O)cc1 | 8.7 | 0.0 | 23.1% | 12.6µM* | -19.1% | 7.3%
Cn1cccc1C(=O)OCc1ccc(F)cc1 | -1.5 | -0.8 | 2.3% | 9.4%[15.4 µM] | -0.1% | 2.8%
O=C(O)CC/C(=N\Nc1ccc([N+](=O)[O-])cc1)c1ccccc1 | -10.8 | -0.6 | 31.6µM* | 8.0%[15.4 µM] | -3.0% | 5.2%
Cn1c(CN2CCCCC2)nc2cc(NC(=O)c3ccc(Cl)cc3)ccc21 | -9.5 | -47.6* | -15.1% | -31.5% | 0.6% | nt
CC(CC(=O)N1CCN(c2ccccc2)CC1)S(=O)(=O)c1ccc2c(c1)NC(=O)CO2 (centres undefined) | -14.2 | -0.5 | 50.1µM* | ? | 1.3% | -6.7%
CN(CC(=O)Nc1ccc(F)c(F)c1)S(=O)(=O)c1cccs1 | 1.6 | -39.9* | 0.4% | -25.4% | 0.9% | 1.9%
CCN(CC)c1ccc(NC2=C(Cl)C(=O)c3ccccc3C2=O)cc1 | -92.8* | -0.9 | -5.2% | -11.2% | -2.5% | -1.5%
COc1ccc(S(=O)(=O)N/N=C\c2ccc([N+](=O)[O-])o2)c(OC)c1 | 8.8 | 0.1 | 17.4% | ? | -6.5% | ?
CCOc1ccc(OCC)c(NC(=O)C2C3C=CC(O3)C2C(=O)NCc2ccco2)c1 (centres undefined) | -2.1 | -1.9 | 3.7% | -2.5% | -3.4% | nt
Cc1c(C(=O)Nc2ccc(S(=O)(=O)Nc3ncccn3)cc2)oc2ccc(Cl)cc12 | 11.5 | -34.3* | -20.7% | -11.0% | 0.9% | 15.1%
Cc1cccc(CCNC(=O)CCCOc2cc(=O)n(C)c3ccccc23)c1 | 0.3 | -0.7 | -19.0% | -5.6%[15.4 µM] | 2.5% | -4.8%
O=C(NCCc1ccccc1F)c1cc(COc2ccc(F)cc2F)on1 | nt | 1.3 | nt | -18.2% | nt | nt
Cc1cc(C(=O)COC(=O)c2cccnc2Cl)c(C)n1C | nt | -2.9 | 4.4% | ? | -9.1% | 8.91µM*
COc1cc(/C=C/C(=O)c2ccc([N+](=O)[O-])o2)ccc1O | ? | 1.3 | 7.4% | nt | 1.3% | ?
CCCCCCCCCCCCCCCC[n+]1ccccc1 | nt | 1.5 | 11.1% | -13.2% | nt | 0.708µM*!
CCOC(=O)c1cnc(-n2nc(C)cc2C)nc1NCc1ccccc1 | 7.2 | -0.8 | 35.5µM* | 5.1% | -0.1% | -8.9%
Cc1ccc(-n2nnnc2SCC(=O)N2Cc3ccccc3CC2C(=O)O)cc1 (centres undefined) | 6.1 | -1.9 | -10.0% | 23.1% | 1.4% | 2.2%
CCCCSc1ccc(NC(=O)c2cccnc2)cc1 | 19.5 | -2.5 | 0.1% | -1.0% | -11.9% | nt
COc1ccc(-c2c(-c3ccc(O)cc3O)n[nH]c2C(F)(F)F)cc1 | -14.2 | -6.2 | -4.0% | -1.2% | 39.8µM* | 2.0%
CC(C)c1cc(NC(=O)CCl)on1 | -10.0 | -1.3 | -2.4% | -8.0% | 1.8% | 6.31µM*
SMILES | TSHR antag | CCT modulator | gsp antagonist | gsp agonist | MmCpn inh | uPA surface inh
COc1cc(OC)c(C(=O)OCN2C(=O)c3ccccc3C2=O)cc1OC | 37.8 | 0.0 | 5.7% | 3.2% | 2.1% | 6.7%
Cc1ccc(-c2cc(C(=O)OC3CCOC3=O)c3ccccc3n2)c(C)c1 (centres undefined) | -3.6 | -2.1 | -14.5% | -7.0%[15.4 µM] | -0.7% | -5.8%
CC(C)OCCCn1c(=O)c2ccccc2n2c(CCC(=O)N3CCN(c4ccccn4)CC3)nnc12 | -5.2 | -4.1 | -7.6% | 20µM* | 1.4% | -5.0%
O=C1CN(S(=O)(=O)c2cc(C(=O)O)ccc2Cl)c2ccccc2N1 | -76.3* | -4.5 | nt | 3.3%[15.4 µM] | -2.1% | -0.2%
Cc1ccc(-c2nnnn2CS(=O)(=O)c2ccccc2)cc1 | 1.0 | -1.6 | -8.6% | -3.9% | 1.7% | -3.5%
O=C(O)c1ccccc1C(=O)c1ccc(N2CCCC2)c([N+](=O)[O-])c1 | 4.7 | 1.2 | -12.9% | 11.3%[15.4 µM] | 0.5% | 0.9%
CC(C)(C)OC(=O)CC12CCCCC1NC(=O)O2 (centres undefined) | 0.7 | -49.2* | 10.7% | -13.5% | 0.2% | 14.4%
Cc1ccc(-c2nnc3ccc(SCC(=O)NCc4ccco4)nn23)cc1 | -2.2 | -2.4 | -0.3% | 33.9% | -3.3% | nt
CCCCNc1c(-c2cccc(-c3cc(C(C)=O)cs3)c2)nc2cc(C)ccn12 | -36.9 | -2.6 | 31.6µM* | 21.7% | 1.0% | -23.9%
O=[N+]([O-])c1cc(Br)c(O)c(/C=N/Nc2nnnn2-c2cccc3ccccc23)c1 | -74.5* | -2.2 | ? | -52.1% | 2.8% | nt
O=C(Nc1cccc(S(=O)(=O)N2CCCCC2)c1)c1ccc(Cl)nc1 | -22.0 | 0.4 | 50.1µM* | -16.8% | -2.4% | ?
COc1ccc(-c2cc3nc(-c4ccccc4)cc(N4CCC(O)CC4)n3n2)cc1 | -6.7 | 1.2 | ? | 9.1%[15.4 µM] | -2.9% | 16.5%
CC(C)Cc1nnc(NC(=O)c2cccc(S(=O)(=O)N3CCOCC3)c2)s1 | -13.6 | -59.3* | -15.5% | -55.3% | ? | -16.1%

Screening results from PubChem.
